From PubChem BioAssay (NCATS)
Inconclusive results are not listed. Values without a mark were called inactive. The call rests on the fitted dose curve; in most records, active means well fitted inhibition curve with a large enough effect; inconclusive means small, poorly fitted or top-dose-only effect; inactive means flat fitted curve, though single readings scatter. Where a SMILES comes first, the peptide text is derived from it. Bridges are numbered along the chain shown (N, C = ends). [ ]: non-standard residue; d: D form. The star is where a group is joined. X1 = CC[C@@H](C)[C@@H](N)C1=N[C@H](C(=O)*)CS1; d(aIle) = CC[C@H](C)[C@@H](N)C(=O)O; dOrn = NCCC[C@@H](N)C(=O)O

Assay: Drug repurposing screens with cells derived from glioblastoma tumor samples (AID 1345199); further: nearly all actives have a fitted effect of over 40% in size
Conditions: GBM patient neurospheres viability, ATP luminescence, 48 h; at 45.9 µM (top of the series); tumour line D
Procedure, shortened: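 Four patient lines of CD133+ GBM neurospheres were screened at several concentrations; hits were retested in those lines plus three slower-growing GBM lines, using 48-hour treatment and ATP-based viability.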
On the % scale 0 is the no-effect control and ±100 the full control effect.

SMILES	activity, negative = cell killing [%]
COc1ccc(C[C@H](C)NC[C@@H](O)c2ccc(O)c(NC=O)c2)cc1	-10.9
O=C(OCc1ccccc1)c1ccc(O)cc1	-12.6
C#C[C@]1(O)CC[C@@H]2[C@H]3CCC4=CC(=O)CC[C@H]4[C@H]3C(=C)C[C@@]21CC	-28.7
CC(C)(C)c1ccc2c(S(=O)(=O)O)c(C(C)(C)C)ccc2c1	6.66
COc1cc(C)c(/C=C/C(C)=C/C=C/C(C)=C/C(=O)O)c(C)c1C	8.72
CC1=C(/C=C/C(C)=C/C=C/C(C)=C/C(=O)Oc2c(C)c(C)c3c(c2C)CC[C@@](C)(CCC[C@H](C)CCC[C@H](C)CCCC(C)C)O3)C(C)(C)CCC1	-2.61
CC[C@@H](C)[C@@H](N)C1=N[C@H](C(=O)N[C@@H](CC(C)C)C(=O)N[C@@H](CCC(=O)O)C(=O)N[C@@H](C(=O)N[C@@H]2CCCCNC(=O)[C@@H](CC(N)=O)NC(=O)[C@@H](CC(=O)O)NC(=O)[C@@H](Cc3cnc[nH]3)NC(=O)[C@@H](Cc3ccccc3)NC(=O)[C@@H]([C@H](C)CC)NC(=O)[C@@H](CCCN)NC2=O)[C@@H](C)CC)CS1 (X1-LE[d(aIle)][dK][dOrn][dI][dF][dH][dD][dN]; lactam 4-C)	-10.9
CO[C@H]1C[C@@H]2CC[C@@H](C)[C@@](O)(O2)C(=O)C(=O)N2CCCC[C@H]2C(=O)O[C@H]([C@H](C)C[C@@H]2CC[C@@H](OC(=O)C(C)(CO)CO)[C@H](OC)C2)CC(=O)[C@H](C)/C=C(\C)[C@@H](O)[C@@H](OC)C(=O)[C@H](C)C[C@H](C)/C=C/C=C/C=C/1C	-16
CC(=O)Oc1cccc2c1C(=O)c1c(OC(C)=O)cc(C(=O)O)cc1C2=O	-16.7
C/C(=C\C(=O)OCCCCCCCCC(=O)O)C[C@@H]1OC[C@H](C[C@@H]2O[C@H]2[C@@H](C)[C@H](C)O)[C@@H](O)[C@H]1O	-9.28
Cc1c(Cl)cccc1Nc1ncccc1C(=O)O	-17
CC1CC(OC(=O)C(O)c2ccccc2)CC(C)(C)C1 (configuration not stated)	6.83
